Assay [1] concerns the target Homeodomain-interacting protein kinase 3 (Homo sapiens) (UniProt Q9H422). The note with it: at 10 µM.
Assay [2] addresses Tyrosine-protein kinase HCK (Homo sapiens) (UniProt P08631). To be noted: at 1 µM.
Assay [3] has the same target. To be noted: at 10 µM.
For assay [4] the target is unchanged. The note with it: at 1 µM. This is another data set of the same source.
For assay [5] the target is unchanged. The note with it: at 10 µM. The source holds these as a separate data set.
Assay [6] has as its target T1, Protein kinase C zeta type (Homo sapiens) (UniProt Q05513).
T1 sequence (whole entry): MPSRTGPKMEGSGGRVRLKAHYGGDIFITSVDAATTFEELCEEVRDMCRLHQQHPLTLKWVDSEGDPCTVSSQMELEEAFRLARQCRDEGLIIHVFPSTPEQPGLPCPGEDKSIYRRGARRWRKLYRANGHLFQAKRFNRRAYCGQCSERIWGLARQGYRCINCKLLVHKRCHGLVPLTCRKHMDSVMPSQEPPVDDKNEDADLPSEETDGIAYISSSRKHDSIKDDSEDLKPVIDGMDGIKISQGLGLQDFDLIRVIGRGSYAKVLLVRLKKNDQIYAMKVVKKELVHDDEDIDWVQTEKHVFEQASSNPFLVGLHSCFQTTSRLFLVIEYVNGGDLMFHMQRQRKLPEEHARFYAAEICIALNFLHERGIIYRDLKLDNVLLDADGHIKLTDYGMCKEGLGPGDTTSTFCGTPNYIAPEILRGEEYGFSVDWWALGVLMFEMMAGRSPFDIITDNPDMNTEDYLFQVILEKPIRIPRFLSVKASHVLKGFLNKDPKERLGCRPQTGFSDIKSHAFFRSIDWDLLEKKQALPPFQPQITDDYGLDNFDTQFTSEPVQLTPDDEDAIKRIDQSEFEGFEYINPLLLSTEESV
To be noted: at 10 µM.

Assay [7] has as its target Protein kinase C eta type (Homo sapiens) (UniProt P24723). To be noted: at 10 µM.
In assay [8] the target is Protein kinase C theta type (Homo sapiens) (UniProt Q04759). The note with it: at 1 µM.
For assay [9] the target is unchanged. To be noted: at 10 µM.
Assay [10] addresses T2, Protein kinase C iota type (Homo sapiens) (UniProt P41743).
T2 sequence (whole entry): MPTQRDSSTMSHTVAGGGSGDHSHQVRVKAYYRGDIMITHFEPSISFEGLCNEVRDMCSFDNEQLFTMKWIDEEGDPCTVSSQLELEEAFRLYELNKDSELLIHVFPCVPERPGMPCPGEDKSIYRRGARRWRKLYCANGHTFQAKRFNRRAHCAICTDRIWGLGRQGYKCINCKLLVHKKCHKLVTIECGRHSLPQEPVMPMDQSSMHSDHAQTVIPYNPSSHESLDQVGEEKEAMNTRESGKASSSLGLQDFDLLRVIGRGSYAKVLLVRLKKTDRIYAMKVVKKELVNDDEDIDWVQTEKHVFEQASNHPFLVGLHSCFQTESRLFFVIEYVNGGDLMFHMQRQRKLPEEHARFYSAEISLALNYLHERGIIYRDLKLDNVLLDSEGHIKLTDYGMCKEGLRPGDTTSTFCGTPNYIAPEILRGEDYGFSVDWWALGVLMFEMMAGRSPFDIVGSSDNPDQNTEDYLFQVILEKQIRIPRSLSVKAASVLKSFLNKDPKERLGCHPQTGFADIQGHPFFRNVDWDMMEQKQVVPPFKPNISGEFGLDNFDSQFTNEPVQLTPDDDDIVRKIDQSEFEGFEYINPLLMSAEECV
To be noted: at 1 µM.

For assay [11], the target named is T2, Protein kinase C iota type (Homo sapiens). To be noted: at 10 µM.
In assay [12] the target is T3, Serine/threonine-protein kinase D1 (Homo sapiens) (UniProt Q15139).
T3 sequence (whole entry): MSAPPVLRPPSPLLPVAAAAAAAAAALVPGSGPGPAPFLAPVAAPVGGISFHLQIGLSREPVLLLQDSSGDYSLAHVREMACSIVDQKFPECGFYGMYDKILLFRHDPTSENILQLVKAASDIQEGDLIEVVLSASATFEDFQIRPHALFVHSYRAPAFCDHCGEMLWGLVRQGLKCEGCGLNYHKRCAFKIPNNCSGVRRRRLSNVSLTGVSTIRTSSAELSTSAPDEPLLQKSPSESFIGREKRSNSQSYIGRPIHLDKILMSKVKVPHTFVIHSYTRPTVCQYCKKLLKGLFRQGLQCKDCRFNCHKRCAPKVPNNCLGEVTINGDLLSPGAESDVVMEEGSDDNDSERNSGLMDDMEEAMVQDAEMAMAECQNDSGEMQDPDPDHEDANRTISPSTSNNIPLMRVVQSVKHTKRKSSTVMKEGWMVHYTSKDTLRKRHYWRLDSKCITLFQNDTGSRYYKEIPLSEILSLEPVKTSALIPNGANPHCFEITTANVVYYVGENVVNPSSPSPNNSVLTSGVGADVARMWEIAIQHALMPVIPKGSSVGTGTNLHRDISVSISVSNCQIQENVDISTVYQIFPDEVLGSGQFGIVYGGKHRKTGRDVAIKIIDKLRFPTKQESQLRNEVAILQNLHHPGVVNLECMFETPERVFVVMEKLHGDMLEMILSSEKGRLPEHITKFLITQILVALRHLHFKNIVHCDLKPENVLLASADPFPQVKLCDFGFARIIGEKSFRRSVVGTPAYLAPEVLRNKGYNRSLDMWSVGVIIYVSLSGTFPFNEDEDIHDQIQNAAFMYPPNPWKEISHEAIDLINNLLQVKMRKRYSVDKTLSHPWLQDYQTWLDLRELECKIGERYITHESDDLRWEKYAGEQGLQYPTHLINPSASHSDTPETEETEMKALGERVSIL
To be noted: at 1 µM.

The target of assay [13] is T3, Serine/threonine-protein kinase D1 (Homo sapiens). To be noted: at 10 µM.
The target in assay [14] is T4, Serine/threonine-protein kinase D2 (Homo sapiens) (UniProt Q9BZL6).
T4 sequence (whole entry): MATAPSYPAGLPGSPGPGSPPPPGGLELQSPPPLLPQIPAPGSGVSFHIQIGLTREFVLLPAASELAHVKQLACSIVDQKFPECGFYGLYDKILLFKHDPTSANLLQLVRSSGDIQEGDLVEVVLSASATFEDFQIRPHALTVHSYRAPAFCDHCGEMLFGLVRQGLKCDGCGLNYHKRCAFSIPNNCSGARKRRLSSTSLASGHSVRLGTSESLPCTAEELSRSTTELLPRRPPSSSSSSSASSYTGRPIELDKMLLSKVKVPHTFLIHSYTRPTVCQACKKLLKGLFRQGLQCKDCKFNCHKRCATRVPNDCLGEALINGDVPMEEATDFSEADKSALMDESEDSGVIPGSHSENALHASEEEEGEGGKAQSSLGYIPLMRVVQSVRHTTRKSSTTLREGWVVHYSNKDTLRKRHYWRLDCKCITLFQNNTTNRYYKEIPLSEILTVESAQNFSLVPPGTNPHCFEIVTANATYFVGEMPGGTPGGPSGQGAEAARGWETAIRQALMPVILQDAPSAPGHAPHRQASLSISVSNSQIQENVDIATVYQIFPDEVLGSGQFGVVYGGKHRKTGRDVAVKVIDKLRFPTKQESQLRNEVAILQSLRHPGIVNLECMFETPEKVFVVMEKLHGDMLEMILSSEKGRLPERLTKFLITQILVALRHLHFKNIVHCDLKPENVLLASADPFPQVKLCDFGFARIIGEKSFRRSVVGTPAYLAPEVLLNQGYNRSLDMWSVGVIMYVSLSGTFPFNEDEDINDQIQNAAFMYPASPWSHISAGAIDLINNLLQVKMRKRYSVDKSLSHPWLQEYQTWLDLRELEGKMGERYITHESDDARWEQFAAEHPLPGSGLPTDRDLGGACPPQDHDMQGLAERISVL
The note with it: at 1 µM.

The target of assay [15] is T4, Serine/threonine-protein kinase D2 (Homo sapiens). The note with it: at 10 µM.
In assay [16] the target is T5, Serine/threonine-protein kinase haspin (Homo sapiens) (UniProt Q8TF76).
T5 sequence (whole entry): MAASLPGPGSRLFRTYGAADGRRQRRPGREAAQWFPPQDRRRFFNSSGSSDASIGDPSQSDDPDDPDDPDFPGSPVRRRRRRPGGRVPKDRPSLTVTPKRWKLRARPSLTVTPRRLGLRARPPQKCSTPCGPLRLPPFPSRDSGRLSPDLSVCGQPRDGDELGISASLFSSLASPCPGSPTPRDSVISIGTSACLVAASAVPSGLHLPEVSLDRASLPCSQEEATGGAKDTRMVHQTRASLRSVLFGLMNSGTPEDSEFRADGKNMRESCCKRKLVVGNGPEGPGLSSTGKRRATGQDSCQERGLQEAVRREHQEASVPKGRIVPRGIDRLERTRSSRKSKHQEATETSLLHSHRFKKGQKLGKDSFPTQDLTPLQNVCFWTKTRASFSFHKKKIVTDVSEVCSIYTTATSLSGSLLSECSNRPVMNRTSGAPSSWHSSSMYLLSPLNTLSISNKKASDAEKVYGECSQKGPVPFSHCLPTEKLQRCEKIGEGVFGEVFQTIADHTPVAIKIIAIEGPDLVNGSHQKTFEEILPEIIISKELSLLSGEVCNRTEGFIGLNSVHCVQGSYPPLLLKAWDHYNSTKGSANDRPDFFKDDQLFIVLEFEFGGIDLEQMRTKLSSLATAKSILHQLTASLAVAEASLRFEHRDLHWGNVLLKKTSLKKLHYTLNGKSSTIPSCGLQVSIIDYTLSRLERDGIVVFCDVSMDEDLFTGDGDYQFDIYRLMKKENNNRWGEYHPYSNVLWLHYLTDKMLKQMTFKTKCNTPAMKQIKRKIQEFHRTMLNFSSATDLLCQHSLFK
To be noted: at 1 µM.

Assay [17] addresses T5, Serine/threonine-protein kinase haspin (Homo sapiens). To be noted: at 10 µM.
The target in assay [18] is Insulin-like growth factor 1 receptor (Homo sapiens) (UniProt P08069). To be noted: at 1 µM.
For assay [19], the target named is Protein kinase C eta type (Homo sapiens) (UniProt P24723). The note with it: at 1 µM.
Assay [20] has as its target Insulin-like growth factor 1 receptor (Homo sapiens) (UniProt P08069). The note with it: at 10 µM.

Chain of Protein kinase C eta type (Homo sapiens) (P24723 whole entry): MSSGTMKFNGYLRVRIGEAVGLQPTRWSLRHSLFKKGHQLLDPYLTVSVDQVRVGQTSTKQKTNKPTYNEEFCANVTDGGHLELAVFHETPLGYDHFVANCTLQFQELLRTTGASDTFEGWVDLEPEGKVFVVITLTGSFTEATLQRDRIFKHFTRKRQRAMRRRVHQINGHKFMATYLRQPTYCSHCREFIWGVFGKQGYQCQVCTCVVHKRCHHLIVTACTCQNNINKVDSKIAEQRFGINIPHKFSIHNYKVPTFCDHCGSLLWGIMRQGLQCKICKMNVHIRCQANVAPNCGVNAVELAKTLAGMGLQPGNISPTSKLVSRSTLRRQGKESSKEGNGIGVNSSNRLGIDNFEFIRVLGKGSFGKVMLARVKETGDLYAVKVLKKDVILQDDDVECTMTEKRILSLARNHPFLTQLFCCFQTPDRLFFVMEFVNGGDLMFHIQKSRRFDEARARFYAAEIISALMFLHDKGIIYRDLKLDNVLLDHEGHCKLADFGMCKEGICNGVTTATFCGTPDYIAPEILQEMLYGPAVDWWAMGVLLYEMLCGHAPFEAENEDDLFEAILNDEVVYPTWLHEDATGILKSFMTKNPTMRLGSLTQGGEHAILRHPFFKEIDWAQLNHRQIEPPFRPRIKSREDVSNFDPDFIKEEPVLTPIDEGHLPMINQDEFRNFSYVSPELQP
Chain of Insulin-like growth factor 1 receptor (Homo sapiens) (P08069 31-736 limits assumed): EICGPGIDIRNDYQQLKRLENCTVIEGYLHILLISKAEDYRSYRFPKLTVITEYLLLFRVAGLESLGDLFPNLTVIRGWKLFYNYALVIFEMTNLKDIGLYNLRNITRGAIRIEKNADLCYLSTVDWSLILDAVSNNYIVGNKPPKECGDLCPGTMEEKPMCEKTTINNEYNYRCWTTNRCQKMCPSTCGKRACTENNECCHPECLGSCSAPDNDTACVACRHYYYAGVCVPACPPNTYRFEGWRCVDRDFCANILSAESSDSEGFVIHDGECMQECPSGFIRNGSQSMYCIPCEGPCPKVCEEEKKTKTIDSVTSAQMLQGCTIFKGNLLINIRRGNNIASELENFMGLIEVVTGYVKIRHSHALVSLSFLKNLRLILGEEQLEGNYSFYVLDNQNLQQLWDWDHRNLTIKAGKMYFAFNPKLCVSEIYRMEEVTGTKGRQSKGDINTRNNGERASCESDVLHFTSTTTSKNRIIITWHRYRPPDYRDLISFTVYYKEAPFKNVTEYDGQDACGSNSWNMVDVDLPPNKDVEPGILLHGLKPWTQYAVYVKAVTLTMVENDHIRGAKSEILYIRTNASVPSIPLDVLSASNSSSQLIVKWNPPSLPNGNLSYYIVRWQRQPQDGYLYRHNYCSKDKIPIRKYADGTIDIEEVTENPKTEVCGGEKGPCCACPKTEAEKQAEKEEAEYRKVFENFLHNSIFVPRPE
Chain of Insulin-like growth factor 1 receptor (Homo sapiens) (P08069 741-1367 limits assumed): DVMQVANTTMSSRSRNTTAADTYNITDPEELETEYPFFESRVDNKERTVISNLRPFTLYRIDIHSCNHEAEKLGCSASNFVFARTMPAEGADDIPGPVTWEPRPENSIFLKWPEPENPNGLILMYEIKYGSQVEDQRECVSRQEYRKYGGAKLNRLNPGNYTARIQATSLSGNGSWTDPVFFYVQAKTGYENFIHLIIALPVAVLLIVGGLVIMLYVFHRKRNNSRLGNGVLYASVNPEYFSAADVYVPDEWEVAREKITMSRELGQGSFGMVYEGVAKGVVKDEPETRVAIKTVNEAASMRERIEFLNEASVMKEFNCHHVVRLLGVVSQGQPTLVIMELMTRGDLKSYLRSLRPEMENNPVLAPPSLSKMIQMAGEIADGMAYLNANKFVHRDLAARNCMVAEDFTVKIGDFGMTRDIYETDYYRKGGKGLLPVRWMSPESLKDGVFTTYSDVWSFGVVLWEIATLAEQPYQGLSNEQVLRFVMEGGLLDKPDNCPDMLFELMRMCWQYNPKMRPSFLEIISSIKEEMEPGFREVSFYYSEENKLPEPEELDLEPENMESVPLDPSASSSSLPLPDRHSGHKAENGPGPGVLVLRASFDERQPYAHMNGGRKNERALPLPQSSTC
Chain of Homeodomain-interacting protein kinase 3 (Homo sapiens) (Q9H422 whole entry, looked up): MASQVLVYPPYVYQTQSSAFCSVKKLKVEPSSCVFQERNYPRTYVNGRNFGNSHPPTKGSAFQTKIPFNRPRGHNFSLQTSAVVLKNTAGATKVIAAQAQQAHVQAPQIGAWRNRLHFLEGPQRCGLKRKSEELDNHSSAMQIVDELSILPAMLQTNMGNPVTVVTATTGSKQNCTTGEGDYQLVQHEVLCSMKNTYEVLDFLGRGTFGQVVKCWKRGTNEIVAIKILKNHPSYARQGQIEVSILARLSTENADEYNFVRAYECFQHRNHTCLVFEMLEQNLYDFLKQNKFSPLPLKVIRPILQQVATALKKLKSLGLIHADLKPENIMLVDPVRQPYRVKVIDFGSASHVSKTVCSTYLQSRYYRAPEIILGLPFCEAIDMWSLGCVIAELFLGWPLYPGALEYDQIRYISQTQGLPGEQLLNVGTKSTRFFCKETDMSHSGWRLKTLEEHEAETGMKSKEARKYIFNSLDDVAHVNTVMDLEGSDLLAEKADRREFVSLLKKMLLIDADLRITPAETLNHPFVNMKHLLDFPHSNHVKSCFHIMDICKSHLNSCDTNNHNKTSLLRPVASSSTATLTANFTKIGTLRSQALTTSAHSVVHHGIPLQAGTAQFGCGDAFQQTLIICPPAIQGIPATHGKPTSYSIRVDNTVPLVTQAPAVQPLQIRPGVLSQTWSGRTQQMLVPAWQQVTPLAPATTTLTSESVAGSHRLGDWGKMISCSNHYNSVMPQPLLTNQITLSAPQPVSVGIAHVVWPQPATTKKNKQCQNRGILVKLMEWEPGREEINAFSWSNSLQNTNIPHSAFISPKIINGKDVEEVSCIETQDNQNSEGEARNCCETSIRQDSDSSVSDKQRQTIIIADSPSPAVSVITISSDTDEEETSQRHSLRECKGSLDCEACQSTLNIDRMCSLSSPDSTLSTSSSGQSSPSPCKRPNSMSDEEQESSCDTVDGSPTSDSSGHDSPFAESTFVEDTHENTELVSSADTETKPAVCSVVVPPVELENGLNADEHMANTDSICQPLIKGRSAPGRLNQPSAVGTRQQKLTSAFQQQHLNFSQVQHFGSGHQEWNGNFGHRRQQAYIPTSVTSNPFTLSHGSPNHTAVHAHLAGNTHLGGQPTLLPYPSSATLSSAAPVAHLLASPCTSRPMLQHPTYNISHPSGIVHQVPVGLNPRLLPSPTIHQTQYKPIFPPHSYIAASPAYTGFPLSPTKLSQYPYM
Chain of Protein kinase C theta type (Homo sapiens) (Q04759 whole entry, looked up): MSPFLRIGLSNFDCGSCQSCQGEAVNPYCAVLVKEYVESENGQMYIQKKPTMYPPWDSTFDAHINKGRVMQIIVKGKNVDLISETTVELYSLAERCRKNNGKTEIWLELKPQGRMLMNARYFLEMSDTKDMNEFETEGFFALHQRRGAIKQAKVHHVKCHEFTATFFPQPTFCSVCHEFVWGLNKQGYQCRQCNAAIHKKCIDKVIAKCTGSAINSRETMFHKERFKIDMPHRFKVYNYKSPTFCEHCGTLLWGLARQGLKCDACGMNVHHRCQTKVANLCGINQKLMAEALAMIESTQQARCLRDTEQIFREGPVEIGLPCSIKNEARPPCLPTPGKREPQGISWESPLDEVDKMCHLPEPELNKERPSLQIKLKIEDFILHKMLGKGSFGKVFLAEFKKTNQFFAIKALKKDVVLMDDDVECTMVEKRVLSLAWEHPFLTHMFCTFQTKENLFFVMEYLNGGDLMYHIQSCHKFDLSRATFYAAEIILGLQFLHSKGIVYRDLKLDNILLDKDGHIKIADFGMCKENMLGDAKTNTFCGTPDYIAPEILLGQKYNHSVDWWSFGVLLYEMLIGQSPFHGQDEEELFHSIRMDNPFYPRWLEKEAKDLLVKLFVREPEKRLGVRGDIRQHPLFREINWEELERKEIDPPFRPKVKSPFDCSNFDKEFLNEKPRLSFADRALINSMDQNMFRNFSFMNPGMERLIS
Chain of Tyrosine-protein kinase HCK (Homo sapiens) (P08631 2-526 limits assumed): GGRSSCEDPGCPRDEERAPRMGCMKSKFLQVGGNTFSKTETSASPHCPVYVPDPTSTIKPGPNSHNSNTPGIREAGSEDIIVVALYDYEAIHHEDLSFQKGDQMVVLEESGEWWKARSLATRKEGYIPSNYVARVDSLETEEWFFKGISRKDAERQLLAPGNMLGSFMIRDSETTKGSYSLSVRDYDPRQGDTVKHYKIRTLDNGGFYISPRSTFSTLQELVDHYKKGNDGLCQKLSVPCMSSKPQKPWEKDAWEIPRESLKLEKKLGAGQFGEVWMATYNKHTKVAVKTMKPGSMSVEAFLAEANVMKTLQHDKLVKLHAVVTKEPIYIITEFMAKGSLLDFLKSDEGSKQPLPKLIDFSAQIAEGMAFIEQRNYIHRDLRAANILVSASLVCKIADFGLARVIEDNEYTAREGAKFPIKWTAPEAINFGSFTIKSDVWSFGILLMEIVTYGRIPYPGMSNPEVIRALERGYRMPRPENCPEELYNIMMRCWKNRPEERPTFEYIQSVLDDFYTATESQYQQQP

For `CCN(CC)C(=O)c1ccc(Nc2nc(OCC3CCCCC3)c3nc[nH]c3n2)cc1`, the residual activity in assay [1] turned out to be 62%; in assay [2], 31%; in assay [3] it was 5%; in assay [4], 43%; in assay [5] it was 7%; in assay [6] it was 95%. The residual activity in [7] was 55%; in [8], 78%; in assay [9], 39%; in assay [10], 99% (inactive); in assay [11], 103%; in assay [12], 72%. In addition, the values for the residual activity in assay [13], in assay [14] and in [15] were 23%, 93% and 51%, respectively.
For `Cc1cncc2cccc(S(=O)(=O)N3CCCN(C(=O)CN)C[C@H]3C)c12`, the residual activity turned out to be 91% in assay [16]; 62% in [17]; 69% in [2]; 60% in assay [3]; 98% in [4]; 73% in [5]. Moreover, the residual activity is 134% in assay [18]; 50% in [6]; 27% in assay [19]; 4% in [7]; 21% in [8]; 3% in assay [9]. The residual activity was 82% (inactive) in assay [10], 75% in assay [11], 83% in assay [12] and 71% in assay [13].
`COc1cc2ncnc(Nc3ccc(Oc4ccccc4)cc3)c2cc1OC`: the residual activity worked out at 105% in assay [1]; 4% in assay [2]; 5% in assay [3]; 20% in [4]; 3% in assay [5]; 117% in assay [18]. Further, the residual activity was 112% in assay [20]; 104% in assay [6]; 98% in assay [19]; 83% in assay [7]; 108% in [8]; 112% in assay [9]. The residual activity in [10] is 90% (inactive); in [11] it was 76%; in assay [12] it was 95%; in assay [13], 103%; in assay [14], 106%; in [15], 106%.
In the case of `COc1cc2ncnc(Nc3ccc(NC(=O)c4ccccc4)cc3)c2cc1OC`, the residual activity in assay [1] came out at 90%; in [16], 92%; in [17], 59%; in [2], 69%; in assay [3], 20%; in assay [4], 100%. Besides, the residual activity was found to be 60% in [5]; 135% in assay [20]; 103% in assay [6]; 137% in assay [19]; 95% in assay [7]; 101% in assay [9]. In addition, the residual activity in assay [10] is 101% (inactive); in assay [11], 66%; in [13], 88%; in [14], 100%; in assay [15], 106%.

As usually defined, the residual activity is the signal under treatment as a percentage of the control signal.
